Compounds without any hit were thinned out: in the full panel of roughly 79,000, 15% have a hit. Active and inactive are the calls of the source. Cut-off read from the data, not from the text of the source: active = growth inhibition above about 70%; inactive = the rest.
Assays:
[1] = NCI Yeast Anticancer Drug Screen. Data for the rad52 strain (AID 147);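 note: 0% = growth of vehicle-treated control cultures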; conditions: S. cerevisiae rad52 mutant growth inhibition, active compounds read high
In short: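 Measured: yeast growth inhibition. System: strain with a defined DNA damage repair alteration. Reference: vehicle-treated control cultures.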

[2] = NCI Yeast Anticancer Drug Screen. Data for the wt1 strain (AID 149);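 note: 0% = growth of vehicle-treated wt1 cultures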; conditions: S. cerevisiae wt1 strain (SPY 50644) growth inhibition, active compounds read high
In short: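 Each compound is tested on wt1 yeast and the loss of growth versus vehicle gives the inhibition value.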

[3] = NCI Yeast Anticancer Drug Screen. Data for the rad50EPP+ strain (AID 151);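 note: 0% = growth of vehicle-treated control cultures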; conditions: S. cerevisiae rad50 mutant strain, active compounds read high
In short: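 One strain with a rad50 alteration (rad50EPP+) was compound-treated, its growth then compared to that of vehicle controls.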

[4] = NCI Yeast Anticancer Drug Screen. Data for the mgt1 strain (AID 153); conditions: S. cerevisiae mgt1 mutant growth inhibition, active compounds read high
In short: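 After exposure of the mgt1 yeast mutant to compound, growth was measured and reported as inhibition compared with vehicle controls.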

[5] = NCI Yeast Anticancer Drug Screen. Data for the rad50 strain (AID 155);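 note: 0% = growth of vehicle-only cultures of the same strain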; conditions: S. cerevisiae rad50 strain growth inhibition, active compounds read high
In short: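 Vehicle-treated cultures provide the reference for the growth inhibition reported for compound-exposed, repair-deficient yeast.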

[6] = NCI Yeast Anticancer Drug Screen. Data for the mec2-1 strain (AID 157); conditions: S. cerevisiae mec2-1 strain, active compounds read high
In short: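 Test agents were screened against the mec2-1 yeast strain, with defined DNA repair or cell cycle alteration. Growth was scored as inhibition against vehicle-only controls.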

[7] = NCI Yeast Anticancer Drug Screen. Data for the rad14 strain (AID 159);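 note: 0% = growth of vehicle-treated control cultures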; conditions: S. cerevisiae rad14 strain growth inhibition, active compounds read high
In short: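 Inhibition of growth is reported for a repair-deficient yeast mutant following compound treatment, calculated relative to cultures that received vehicle.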

[8] = NCI Yeast Anticancer Drug Screen. Data for the sgs1 mgt1 strain (AID 161);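 note: 0% = growth of cultures given vehicle only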; conditions: S. cerevisiae sgs1 mgt1 strain, active compounds read high
In short: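 Read-out: growth inhibition vs vehicle controls. Cells: mutant yeast strain deficient in DNA damage repair.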

[9] = NCI Yeast Anticancer Drug Screen. Data for the CLN2oe strain (AID 163);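 note: 0% = growth of vehicle-only control cultures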; conditions: S. cerevisiae CLN2oe strain, active compounds read high
In short: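 Here, growth inhibition in a cell-cycle-altered yeast strain after compound exposure was quantified against vehicle control growth.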

[10] = NCI Yeast Anticancer Drug Screen. Data for the cln2 rad14 strain (AID 165);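 note: 0% = growth equal to vehicle treated cultures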; conditions: S. cerevisiae cln2 rad14 strain, active compounds read high
In short: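 Growth of compound-exposed yeast (cln2 rad14 genotype) measured and expressed as inhibition relative to vehicle.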

[11] = NCI Yeast Anticancer Drug Screen. Data for the bub3 strain (AID 167); conditions: S. cerevisiae bub3 mutant strain, active compounds read high
In short: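 Mutant yeast screening strain plus compound; vehicle-treated cultures serve as the 0% inhibition reference.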

[12] = NCI Yeast Anticancer Drug Screen. Data for the wt2 strain (AID 169); conditions: S. cerevisiae wt2 strain growth inhibition, active compounds read high
In short: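 Genetically defined yeast strains from a DNA-repair/cell-cycle panel were used. Compound-exposed yeast growth was measured, and the inhibition was calculated relative to vehicle treatment.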

[13] = NCI Yeast Anticancer Drug Screen. Data for the mlh1 strain (AID 171);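 note: 0% = growth of vehicle-treated control cultures of the same strain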; conditions: S. cerevisiae mlh1 strain growth inhibition, active compounds read high
In short: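 Here the genetically defined yeast mutant is grown with each compound, and the extent to which its growth falls below that of vehicle-exposed cells is reported.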

[14] = NCI Yeast Anticancer Drug Screen. Data for the sgs1 strain (AID 173);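 note: 0% = growth of vehicle-only control cultures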; conditions: S. cerevisiae sgs1 mutant, active compounds read high
In short: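 Relative growth inhibition, referenced to vehicle, was determined in a yeast strain with a defined alteration affecting DNA damage repair or cell cycle control after compound exposure.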

[15] = NCI Yeast Anticancer Drug Screen. Data for the mlh1 rad18 strain (AID 175); conditions: S. cerevisiae mlh1 rad18 strain growth inhibition, active compounds read high
In short: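 In this whole-cell yeast screen, a strain with altered DNA damage repair is challenged with compound, and its growth is measured against matched vehicle-treated controls.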

[16] = at 5.0 µM (retest, dose inferred, filed as 0.5)
[17] = at 50.0 µM (retest, dose inferred, filed as 5.0)

Measured: growth inhibition

CC(C)Cc1ncc(CCCN=C(N)N)[nH]c1=O
inactive: [1]; at 1.2 µM -7% | [1]; at 3.7 µM -10% | [1]; at 11.0 µM -5% | [1]; at 33.0 µM -1% | [1]; at 100.0 µM -5% | [2]; at 1.2 µM 0% | [2]; at 3.7 µM 1% | [2]; at 11.0 µM 4% | [2]; at 33.0 µM 3% | [2]; at 100.0 µM 6% | [3]; at 1.2 µM -2% | [3]; at 3.7 µM -13% | [3]; at 11.0 µM 0% | [3]; at 33.0 µM 9% | [3]; at 100.0 µM 9% | [4]; at 1.2 µM -2% | [4]; at 3.7 µM -5% | [4]; at 11.0 µM -3% | [4]; at 33.0 µM -6% | [4]; at 100.0 µM -6% | [5]; at 1.2 µM -14% | [5]; at 3.7 µM -19% | [5]; [16] -5% | [5]; at 11.0 µM -21% | [5]; at 33.0 µM -20% | [5]; [17] 4% | [5]; at 100.0 µM 2% | [6]; at 1.2 µM -4% | [6]; at 3.7 µM -2% | [6]; [16] 3% | [6]; at 11.0 µM -3% | [6]; at 33.0 µM -5% | [6]; [17] 49% | [6]; at 100.0 µM -3% | [7]; at 1.2 µM 0% | [7]; at 3.7 µM 1% | [7]; at 11.0 µM 15% | [7]; at 33.0 µM 11% | [7]; at 100.0 µM -2% | [8]; [16] 1% | [8]; [17] 38% | [9]; at 1.2 µM -4% | [9]; at 3.7 µM -5% | [9]; at 11.0 µM -13% | [9]; at 33.0 µM -11% | [9]; at 100.0 µM -7% | [10]; [16] -7% | [10]; [17] 38% | [11]; at 1.2 µM -9% | [11]; at 3.7 µM -6% | [11]; [16] -6% | [11]; at 11.0 µM -10% | [11]; at 33.0 µM -14% | [11]; at 100.0 µM -14% | [12]; at 1.2 µM 6% | [12]; at 3.7 µM 12% | [12]; at 11.0 µM 15% | [12]; at 33.0 µM 17% | [12]; at 100.0 µM 14% | [13]; at 1.2 µM -11% | [13]; at 3.7 µM -6% | [13]; at 11.0 µM -6% | [13]; at 33.0 µM -4% | [13]; at 100.0 µM -1% | [14]; at 1.2 µM -13% | [14]; at 3.7 µM -12% | [14]; at 11.0 µM -6% | [14]; at 33.0 µM -3% | [14]; at 100.0 µM -8% | [15]; [16] 2% | [15]; [17] 55% | [15]; at 50.0 µM 33.4%
active: [5]; at 50.0 µM 82.8% | [6]; at 50.0 µM 77.8% | [8]; at 50.0 µM 84.2% | [10]; at 50.0 µM 74.5% | [11]; [17] 91% | [11]; at 50.0 µM 81.8%

c1ccc(-c2cc(C3CO3)c3ccccc3n2)cc1 (stereo unspecified)
inactive: [1]; at 1.2 µM -1% | [1]; at 3.7 µM 5% | [1]; at 11.0 µM 19% | [2]; at 1.2 µM -1% | [2]; at 3.7 µM -3% | [2]; at 11.0 µM -5% | [2]; at 33.0 µM 2% | [3]; at 1.2 µM 2% | [3]; at 3.7 µM 6% | [3]; at 11.0 µM 24% | [3]; at 33.0 µM 46% | [3]; at 100.0 µM 68% | [4]; at 1.2 µM -2% | [4]; at 3.7 µM -4% | [4]; at 11.0 µM 1% | [4]; at 33.0 µM 69% | [5]; at 1.2 µM -4% | [5]; at 3.7 µM 1% | [5]; [16] -14% | [5]; at 11.0 µM -4% | [5]; at 33.0 µM 36% | [5]; [17] 15% | [6]; at 1.2 µM -3% | [6]; at 3.7 µM -1% | [6]; [16] -28% | [6]; at 11.0 µM -4% | [6]; at 33.0 µM 7% | [6]; [17] 35% | [7]; at 1.2 µM -4% | [7]; at 3.7 µM -4% | [7]; at 11.0 µM 1% | [7]; at 33.0 µM 25% | [8]; [16] -1% | [9]; at 1.2 µM -7% | [9]; at 3.7 µM -11% | [9]; at 11.0 µM -11% | [9]; at 33.0 µM 4% | [10]; [16] -29% | [10]; [17] 28% | [10]; at 50.0 µM 66.5% | [11]; at 1.2 µM 2% | [11]; at 3.7 µM -1% | [11]; [16] 8% | [11]; at 11.0 µM 10% | [11]; at 33.0 µM 41% | [11]; [17] 31% | [12]; at 1.2 µM -1% | [12]; at 3.7 µM 1% | [12]; at 11.0 µM 12% | [13]; at 1.2 µM -1% | [13]; at 3.7 µM -1% | [13]; at 11.0 µM 6% | [14]; at 1.2 µM 0% | [14]; at 3.7 µM 1% | [14]; at 11.0 µM 19% | [15]; [16] -17% | [15]; [17] 69%
active: [1]; at 33.0 µM 70% | [1]; at 100.0 µM 98% | [2]; at 100.0 µM 96% | [4]; at 100.0 µM 99% | [5]; at 50.0 µM 90.7% | [5]; at 100.0 µM 98% | [6]; at 50.0 µM 74.5% | [6]; at 100.0 µM 98% | [7]; at 100.0 µM 97% | [8]; [17] 80% | [8]; at 50.0 µM 95.5% | [9]; at 100.0 µM 97% | [11]; at 50.0 µM 93.2% | [11]; at 100.0 µM 99% | [12]; at 33.0 µM 77% | [12]; at 100.0 µM 99% | [13]; at 33.0 µM 73% | [13]; at 100.0 µM 99% | [14]; at 33.0 µM 80% | [14]; at 100.0 µM 98% | [15]; at 50.0 µM 95.8%
